Records with an inconclusive call do not appear. Active and inactive are the calls of the source. The calls were made as follows, unless noted: active = hit-call score of the fitted dose curve at least 0.9, where 1 is the maximum; inactive = score below 0.9.
Key:
[1] = read-out: NAD(P)H dehydrogenase [quinone] 1 (NQO1), NQO1 (gene 1728); experiment: LTEA_HepaRG_NQO1: Life Technologies and Expression Analysis (LTEA) Assay for NAD(P)H dehydrogenase [quinone] 1 (NQO1) using HepaRG (AID 2283526); conditions: mRNA level, 48 h; actives raise or lower the signal
In short: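 HepaRG, 48 h post-plating → serum-free induction medium → test chemical 48 h (duplicate, 100 uM top, half-log x8, 0.5% DMSO) → RNA isolation → qRT-PCR, ACTB/GAPDH/POLR2A normalization; bidirectional curve fit vs DMSO baseline.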

[2] = read-out: Nuclear factor erythroid 2-related factor 2 (Homo sapiens) (UniProt Q16236); experiment: LTEA_HepaRG_NFE2L2: Life Technologies and Expression Analysis (LTEA) Assay for Nuclear factor erythroid 2-related factor 2 (NFE2L2) Transcription Factor using HepaRG (AID 2283527); conditions: mRNA level, 48 h; actives raise or lower the signal
In short: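 Differentiated human HepaRG cells in serum-free induction medium were exposed for 48 h to eight concentrations (top 100 uM, half-log dilutions, 0.5% DMSO), in duplicate. NFE2L2 mRNA was quantified by TaqMan qRT-PCR, normalized to ACTB, GAPDH and POLR2A, with bidirectional fitting versus DMSO.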

[3] = read-out: succinate dehydrogenase complex iron sulfur subunit B (SDHB), SDHB (gene 6390); experiment: LTEA_HepaRG_SDHB: Life Technologies and Expression Analysis (LTEA) Assay for succinate dehydrogenase complex iron sulfur subunit B (SDHB) using HepaRG (AID 2283528); conditions: mRNA level, 48 h; actives raise or lower the signal
In short: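 A human HepaRG culture in serum-free induction medium received test chemicals for 48 h over an eight-point range capped at 100 uM. SDHB expression change was quantified by qRT-PCR.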

[4] = read-out: Signal transducer and activator of transcription 3 (Homo sapiens) (UniProt P40763); experiment: LTEA_HepaRG_STAT3: Life Technologies and Expression Analysis (LTEA) Assay for Signal transducer and activator of transcription (STAT3) using HepaRG (AID 2283529); conditions: mRNA level, 48 h; actives raise or lower the signal
In short: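 Differentiated human HepaRG cells in serum-free induction medium were exposed in duplicate for 48 h to eight half-log concentrations up to 100 uM in 0.5% DMSO. STAT3 mRNA was quantified by TaqMan qRT-PCR, normalized to ACTB, GAPDH and POLR2A, and fitted bidirectionally against DMSO.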

[5] = read-out: solute carrier (SLCO1B1), SLCO1B1 (gene 10599); experiment: LTEA_HepaRG_SLCO1B1: Life Technologies and Expression Analysis (LTEA) Assay for solute carrier (SLCO1B1) using HepaRG (AID 2283530); conditions: mRNA level, 48 h; actives raise or lower the signal
In short: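 Differentiated human HepaRG cells, plated 48 h, switched to serum-free induction medium and exposed in duplicate for 48 h to 8 half-log concentrations (top 100 uM) in 0.5% DMSO. SLCO1B1 mRNA by TaqMan qRT-PCR, normalized to ACTB/GAPDH/POLR2A.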

[6] = read-out: sulfotransferase 2A1 (SULT2A1), SULT2A1 (gene 6822); experiment: LTEA_HepaRG_SULT2A1: Life Technologies and Expression Analysis (LTEA) Assay for sulfotransferase 2A1 (SULT2A1) using HepaRG (AID 2283531); conditions: mRNA level, 48 h; actives raise or lower the signal
In short: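 Differentiated human HepaRG cells in serum-free induction medium were exposed for 48 h to eight half-log concentrations (top 100 uM, 0.5% DMSO). SULT2A1 mRNA was measured by qRT-PCR, normalized to ACTB, GAPDH and POLR2A, and fitted bidirectionally against DMSO.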

[7] = read-out: Transforming Growth Factor (TGFA), TGFA (gene 7039); experiment: LTEA_HepaRG_TGFA: Life Technologies and Expression Analysis (LTEA) Assay for Transforming Growth Factor (TGFA) using HepaRG (AID 2283532); conditions: mRNA level, 48 h; actives raise or lower the signal
In short: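 Differentiated human HepaRG cells, plated 48 h then switched to serum-free induction medium, were exposed in duplicate for 48 h to 8-point half-log series from 100 uM in 0.5% DMSO. TGFA mRNA measured by qRT-PCR, normalized to ACTB/GAPDH/POLR2A, bidirectional fit versus DMSO.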

[8] = read-out: Transforming Growth Factor (TGFB1), TGFB1 (gene 7040); experiment: LTEA_HepaRG_TGFB1: Life Technologies and Expression Analysis (LTEA) Assay for Transforming Growth Factor (TGFB1) Transporter using HepaRG (AID 2283533); conditions: mRNA level, 48 h; actives raise or lower the signal
In short: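 Differentiated human HepaRG cells in serum-free induction medium were exposed in duplicate for 48 h to eight concentrations (top 100 uM, half-log steps, 0.5% DMSO). TGFB1 mRNA was quantified by qRT-PCR, normalized to ACTB, GAPDH, POLR2A, and fitted bidirectionally against DMSO.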

TIMP1, TIMP1 (gene 7076) = experiment: LTEA_HepaRG_TIMP1: Life Technologies and Expression Analysis (LTEA) Assay for TIMP1 using HepaRG (AID 2283534); conditions: mRNA level, 48 h; actives raise or lower the signal;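 also: TaqMan qRT-PCR signal normalized to ACTB GAPDH and POLR2A housekeeping genes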
In short: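 Differentiated human HepaRG cells in serum-free induction medium were exposed 48 h to chemicals (8 half-log concentrations, top 100 uM, 0.5% DMSO). TIMP1 mRNA was quantified by TaqMan qRT-PCR, normalized to ACTB/GAPDH/POLR2A; bidirectional fit versus DMSO.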

[9] = read-out: Tumor necrosis factor receptor 1 (TNFRSF1A), TNFRSF1A (gene 7132); experiment: LTEA_HepaRG_TNFRSF1A: Life Technologies and Expression Analysis (LTEA) Assay for Tumor necrosis factor receptor 1 (TNFRSF1A) using HepaRG (AID 2283535); conditions: mRNA level, 48 h; actives raise or lower the signal
In short: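 Differentiated human HepaRG cells were exposed in duplicate for 48 h in serum-free induction medium to eight concentrations (top 100 uM, half-log steps, 0.5% DMSO). TNFRSF1A mRNA was quantified by qRT-PCR, normalized to ACTB, GAPDH and POLR2A, then fitted bidirectionally against DMSO.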

[10] = read-out: Thyroid Hormone Responsive (THRSP), THRSP (gene 7069); experiment: LTEA_HepaRG_THRSP: Life Technologies and Expression Analysis (LTEA) Assay for Thyroid Hormone Responsive (THRSP) using HepaRG (AID 2283536); conditions: mRNA level, 48 h; actives raise or lower the signal
In short: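 Differentiated human HepaRG cells were exposed in duplicate for 48 h in serum-free induction medium to eight concentrations (top 100 uM, half-log steps, 0.5% DMSO). Expression was quantified by TaqMan qRT-PCR, normalized to ACTB, GAPDH and POLR2A, with bidirectional fitting against DMSO.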

[11] = read-out: Cellular tumor antigen p53 (Homo sapiens) (UniProt P04637); experiment: LTEA_HepaRG_TP53: Life Technologies and Expression Analysis (LTEA) Assay for Tumor Protein P53 (TP53) using HepaRG (AID 2283537); conditions: mRNA level, 48 h; actives raise or lower the signal
In short: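 Gain or loss of TP53 mRNA signal is scored relative to 0.5% DMSO after 48 h chemical treatment of HepaRG liver cells, tested in duplicate at eight half-log concentrations up to 100 uM.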

[12] = read-out: UDP glucuronosyltransferase (UGT1A1), UGT1A1 (gene 54658); experiment: LTEA_HepaRG_UGT1A1: Life Technologies and Expression Analysis (LTEA) Assay for UDP glucuronosyltransferase (UGT1A1) using HepaRG (AID 2283538); conditions: mRNA level, 48 h; actives raise or lower the signal
In short: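 Readout is UGT1A1 transcript level by qRT-PCR, normalized to three housekeeping genes, after 48 h chemical treatment of HepaRG cells. Concentrations ran from 100 uM down in half-log steps with 0.5% DMSO, and gain or loss relative to DMSO was fitted.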

[13] = read-out: UDP glucuronosyltransferase (UGT1A6), UGT1A6 (gene 54578); experiment: LTEA_HepaRG_UGT1A6: Life Technologies and Expression Analysis (LTEA) Assay for UDP glucuronosyltransferase (UGT1A6) using HepaRG (AID 2283539); conditions: mRNA level, 48 h; actives raise or lower the signal
In short: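 Human HepaRG cells were dosed for 48 h in serum-free induction medium with 0.5% DMSO vehicle, eight-point half-log series from 100 uM, in duplicate. UGT1A6 mRNA was measured by qRT-PCR, normalized to ACTB, GAPDH, POLR2A, and fitted bidirectionally against DMSO.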

[14] = read-out: X-box binding protein 1 (XBP1), XBP1 (gene 7494); experiment: LTEA_HepaRG_XBP1: Life Technologies and Expression Analysis (LTEA) Assay for X-box binding protein 1 (XBP1) using HepaRG (AID 2283540); conditions: mRNA level, 48 h; actives raise or lower the signal
In short: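 Differentiated human HepaRG cells in serum-free induction medium were exposed in duplicate for 48 h to eight half-log concentrations up to 100 uM in 0.5% DMSO. XBP1 mRNA was quantified by qRT-PCR, normalised to ACTB, GAPDH and POLR2A, with bidirectional fitting against DMSO.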

[15] = LTEA_HepaRG_LDH_cytotoxicity: Cytotoxicity Assessment in the Life Technologies and Expression Analysis (LTEA) Assay (AID 2283563; active = hit-call score of the fitted dose curve at least 0.9, where 1 is the maximum)
In short: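 Differentiated human HepaRG cells, plated 48 h beforehand, were switched to serum-free induction medium and exposed for 48 h to eight half-log concentrations (top 100 uM) in 0.5% DMSO. LDH was measured in spent medium; activity was fitted relative to DMSO vehicle.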

[16] = TOX21_p53_BLA_p2_viability: Viability Assessment in the Tox21 HCT-116 p53 Agonism Beta-lactamase Assay, Phase 2 (AID 2283591; active = hit-call score of the fitted dose curve at least 0.9, where 1 is the maximum;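 also: compound exposure lasted 16 h at 37 °C; actives lower the ATP signal meaning cytotoxicity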)
In short: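 HCT-116 p53-bla cells (4000/well) rested 5 h at 37C, then received compounds in DMSO (217-fold dilution) for 16 h at 37C, 5% CO2. After the CCF4 read, CellTiter-Glo was added; ATP luminescence was read after 30 min at room temperature.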

[17] = biological target: Cellular tumor antigen p53 (Homo sapiens) (UniProt P04637); experiment: TOX21_p53_BLA_p2_ratio: Tox21 HCT-116 p53 Agonism Beta-lactamase Assay, Ratio, Phase 2 (AID 2283592; active = hit-call score of the fitted dose curve at least 0.9, where 1 is the maximum)
Cellular tumor antigen p53 (Homo sapiens), sequence (P04637 whole entry, looked up): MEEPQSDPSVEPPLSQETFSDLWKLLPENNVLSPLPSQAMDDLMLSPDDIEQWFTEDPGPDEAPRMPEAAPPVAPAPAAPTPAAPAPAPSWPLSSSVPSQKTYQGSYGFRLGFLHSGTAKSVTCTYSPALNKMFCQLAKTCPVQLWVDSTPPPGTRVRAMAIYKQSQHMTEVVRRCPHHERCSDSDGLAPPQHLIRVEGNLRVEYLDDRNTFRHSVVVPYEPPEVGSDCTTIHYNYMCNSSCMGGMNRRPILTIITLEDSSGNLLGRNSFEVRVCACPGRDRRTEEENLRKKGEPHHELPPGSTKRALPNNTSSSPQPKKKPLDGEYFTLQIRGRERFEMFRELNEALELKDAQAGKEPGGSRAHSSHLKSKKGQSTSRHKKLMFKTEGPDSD
In short: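 HCT116 cells carrying a p53-responsive beta-lactamase reporter were plated, incubated 5 h at 37C, then dosed with compounds in DMSO (217-fold dilution) for 16 h. CCF4-AM substrate was added for 2 h at room temperature; the 460/530 nm emission ratio gave gain-of-signal activity relative to DMSO.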

[18] = TOX21_p53_BLA_p3_viability: Viability Assessment in the Tox21 HCT-116 p53 Agonism Beta-lactamase Assay, Phase 3 (AID 2283593; active = hit-call score of the fitted dose curve at least 0.9, where 1 is the maximum;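 also: cells exposed to compound for 16 h before reading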)
In short: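 HCT-116 cells (4000/well) rested 5 h at 37C, then got DMSO compounds by pin tool (217-fold dilution) for 16 h at 37C, 5% CO2. After the bla read, CellTiter-Glo was added and luminescence read at 30 min, room temperature.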

Measured: AC50

Nuclear factor erythroid 2-related factor 2 (Homo sapiens), sequence (Q16236 whole entry, looked up): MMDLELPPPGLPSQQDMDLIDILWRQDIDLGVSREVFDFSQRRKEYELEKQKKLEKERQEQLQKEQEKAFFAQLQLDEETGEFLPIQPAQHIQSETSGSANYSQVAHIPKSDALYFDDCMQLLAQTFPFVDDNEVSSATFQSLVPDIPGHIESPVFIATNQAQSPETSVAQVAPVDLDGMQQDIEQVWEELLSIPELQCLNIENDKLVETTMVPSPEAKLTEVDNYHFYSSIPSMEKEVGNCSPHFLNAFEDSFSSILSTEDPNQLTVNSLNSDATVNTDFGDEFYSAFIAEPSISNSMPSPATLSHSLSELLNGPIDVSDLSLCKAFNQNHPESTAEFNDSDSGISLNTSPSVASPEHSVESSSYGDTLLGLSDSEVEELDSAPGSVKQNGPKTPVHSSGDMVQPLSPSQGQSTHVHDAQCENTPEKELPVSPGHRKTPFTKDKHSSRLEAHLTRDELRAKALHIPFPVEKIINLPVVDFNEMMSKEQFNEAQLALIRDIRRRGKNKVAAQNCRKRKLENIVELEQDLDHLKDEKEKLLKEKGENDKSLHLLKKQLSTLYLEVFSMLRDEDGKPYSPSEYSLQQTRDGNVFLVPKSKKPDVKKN
Signal transducer and activator of transcription 3 (Homo sapiens), sequence (P40763 whole entry, looked up): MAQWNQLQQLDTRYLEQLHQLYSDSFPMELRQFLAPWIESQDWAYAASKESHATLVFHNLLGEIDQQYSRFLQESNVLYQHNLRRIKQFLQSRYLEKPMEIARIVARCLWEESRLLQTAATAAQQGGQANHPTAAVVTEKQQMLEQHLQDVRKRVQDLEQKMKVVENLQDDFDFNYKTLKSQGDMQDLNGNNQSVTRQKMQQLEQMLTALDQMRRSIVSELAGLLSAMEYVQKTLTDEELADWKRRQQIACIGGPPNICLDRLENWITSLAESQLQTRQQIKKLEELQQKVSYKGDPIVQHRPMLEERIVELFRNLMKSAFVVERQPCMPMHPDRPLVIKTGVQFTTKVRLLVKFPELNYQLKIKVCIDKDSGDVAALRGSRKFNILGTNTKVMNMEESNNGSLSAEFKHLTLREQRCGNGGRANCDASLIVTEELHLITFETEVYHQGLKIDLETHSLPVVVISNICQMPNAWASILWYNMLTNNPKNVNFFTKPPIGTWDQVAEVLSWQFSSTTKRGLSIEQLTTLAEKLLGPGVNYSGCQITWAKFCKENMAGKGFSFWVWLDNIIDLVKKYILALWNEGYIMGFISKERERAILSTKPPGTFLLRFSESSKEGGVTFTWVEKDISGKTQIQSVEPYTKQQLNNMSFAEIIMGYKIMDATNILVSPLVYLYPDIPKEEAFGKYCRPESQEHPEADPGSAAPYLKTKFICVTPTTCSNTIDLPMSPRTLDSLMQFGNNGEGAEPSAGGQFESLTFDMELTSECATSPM

CC1(C)CCC(=Cc2ccc(Cl)cc2)C1(O)Cn1cncn1 (stereo unspecified)
active: [10] 24.1 µM | [12] 5.72 µM
inactive: [1] | [2] | [3] | [4] | [5] | [6] | [7] | [8] | TIMP1, TIMP1 (gene 7076) | [9] | [11] | [13] | [14] | [15] | [16] | [17] | [18]

Cc1ccc(N=CN(C)C=Nc2ccc(C)cc2C)c(C)c1
active: [12] 39.3 µM
inactive: [1] | [2] | [3] | [4] | [5] | [6] | [7] | [8] | TIMP1, TIMP1 (gene 7076) | [9] | [10] | [11] | [13] | [14] | [15] | [16] | [17] | [18]

CCCCC(C#N)(Cn1cncn1)c1ccc(Cl)cc1 (stereo unspecified)
inactive: [1] | [2] | [3] | [4] | [5] | [6] | [7] | TIMP1, TIMP1 (gene 7076) | [9] | [11] | [13] | [14] | [15] | [16] | [17] | [18]
active: [8] 50 µM | [10] 25 µM | [12] 12.2 µM

COCC(C)N(C(=O)CCl)c1c(C)csc1C (stereo unspecified)
inactive: [1] | [2] | [3] | [4] | [5] | [6] | [7] | [8] | TIMP1, TIMP1 (gene 7076) | [9] | [10] | [11] | [13] | [14] | [15] | [16] | [17]
active: [12] 22.2 µM

COC(=O)NS(=O)(=O)c1ccc(N)cc1
inactive: [1] | [2] | [3] | [4] | [5] | [6] | [7] | [8] | TIMP1, TIMP1 (gene 7076) | [9] | [10] | [11] | [12] | [13] | [14] | [15] | [16] | [17] | [18]

CNC(=O)Oc1cccc2ccccc12
inactive: [1] | [2] | [3] | [4] | [5] | [6] | [7] | [8] | TIMP1, TIMP1 (gene 7076) | [9] | [10] | [11] | [13] | [14] | [15] | [17] | [18]
active: [12] 50 µM

CCCCC(O)(Cn1cncn1)c1ccc(Cl)cc1Cl (stereo unspecified)
active: [1] 50 µM | [2] 50 µM | [4] 85.9 µM | [5] 76.6 µM | [6] 76.3 µM | [7] 71.8 µM | [8] 61.2 µM | [10] 9.77 µM | [11] 72.4 µM | [12] 81.4 µM | [13] 73.4 µM
inactive: [3] | TIMP1, TIMP1 (gene 7076) | [9] | [14] | [15] | [16] | [17] | [18]
